# Source: the supplement of paper PMC11417369
# ± gives the standard deviation of the averaged measurements. Over roughly 25,000 sequences, “ln(normalized median fluorescence intensity)” has its median near 8.9; the highest 2% begin near 10. Many of the other results were omitted from the sample, so the highest values are more common in it than they were.
# Tested on: PfAP2-LT AP2 domain (GST-tagged)
# Experiment: gcPBM binding intensity (ln(normalized median fluorescence intensity)); higher = stronger DNA binding
# In short: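 Probes on an Agilent 4 × 180k array were primer-extended, double-stranded and 36 bp long, taken from intergenic genomic regions, with negative controls added. GST-tagged P. falciparum DNA-binding domains from E. coli, about 25 μg on average, were applied to the array for 1 h in 1× PBS containing 1% milk, 0.2 mg/ml BSA, 0.5% salmon testes DNA and 0.03% Triton X-100. Binding intensity, obtained after Alexa488 anti-GST antibody detection and a 488 nm scan, is the highest Masliner-normalised natural-log median intensity across replicate spots of either probe orientation.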
row,Sequence,gcPBM binding intensity (ln)
1,GGTCATCATCGGTATTGTACAAAAATGTGAAAATTA [XGTACX_site639],8.73 ± 0.48
2,ATATATATATATATATGTACGTACTCAGTTATGCCT [XGTACX_site453],10.2 ± 0.29
3,ATATAAGAAAAGCACACACACACAAAAAAAAAAAAA [CACACA_site2827],10.1 ± 0.42
4,GCTATAAATACAGACGCACACATATACATACATATA [CACACA_site3329],9.42 ± 0.33
5,TGAACAGACGAGCACACACACACATATATATATATA [CACACA_site1019],10.3 ± 0.2
6,AATGTACACCCACCCACACACAAACAAATATATATA [CACACA_site5521],10.1 ± 0.4
7,TTACAAAAAAAAAGGCGCGGATGGGGGCAATAGCAA [CACACA_negctrl_site238],9.39 ± 0.45
8,AATATATATATATATATATATTTTTGTTAGAATATG [XGTACX_negctrl_site58],8.95 ± 0.32
9,AATACACACCTGTGGGTGCTTATAATAAGCCACAAA,8.95 ± 0.45
10,TAAAAGTTTTTATACATACACACCTATAAATTAAGT [CACACA_site2446],8.72 ± 0.36
11,AAAGGGGATATATGAACACACAAAAAAAAAATATAT [CACACA_site2896],9.13 ± 0.68
12,ATGATATGCAATTTAGTGCATAACAAAATTGGTATA,8.79 ± 0.5
13,TCATAGTCTTAATGACTACACACCTAACTATGCATG [CACACA_site1839],9 ± 0.47
14,CGTGGGAGCAGACACACACACACACCCATATATATA [CACACA_site334],9.99 ± 0.5
15,TATTTATTAAAACACACACACACACCCACAAAATAA [CACACA_site241],10.04 ± 0.099
16,CATACAGATGGACACACACACACACCCACAGACAAA [CACACA_site4431],9.93 ± 0.36
17,CAAACATATTAATGTACACACACCCACCCACAAACA [CACACA_site2752],10.2 ± 0.29
18,AATGGGTAAACATACACACACACATCTATATTTATA [CACACA_site7025],9.78 ± 0.4
19,ATAAATACTAGGCACACACACATATAGATTTATATA [CACACA_site7064],9.77 ± 0.47
20,ATTATTTTATTATAGTGTACTTTTTTAATCAAAGGA [XGTACX_site8921],8.44 ± 0.4
21,ATTCTTAAATGTGGTTGTACATATTATCACCTTTAA [XGTACX_site8188],8.75 ± 0.42
22,TTTGTAAAACTATATTGTACTTTTATATATCTACAA [XGTACX_site5507],8.56 ± 0.47
23,TATATATAATTATAAGAACACACATATATATATATA [CACACA_site8786],9.46 ± 0.36

row,Sequence,gcPBM binding intensity (ln)
1,AACAAAAAAACAAACACACACACACGCATATTTATA [CACACA_site7680],10.2 ± 0.29
2,TATATATATAGACACACACACACATATATATATATA [CACACA_site9366],10.02 ± 0.042
3,AAAAAAAAGAAAAAAACACACAATGGAAAAAATGTA [CACACA_site3675],8.93 ± 0.59
4,ATACGACAAATATAAAGTACAAGCTTGGTTTTTATA [XGTACX_site8103],8.88 ± 0.59
5,TGTACCTTATTAATATATTTAACTCGCCTTATATAC [XGTACX_negctrl_site289],8.96 ± 0.36
6,GTAGACTGAAACCACACACACATATATATATATATT [CACACA_site605],9.8 ± 0.13
7,ATATTATTTTATTTTTGTACAGATATCTTTAAAAAA [XGTACX_site3734],8.42 ± 0.37
8,ATTTTTTTTGTTTATTCTTATGTGGTTATTAAATTA [CACACA_negctrl_site1000],8.72 ± 0.52
9,TACTTGTTATTAACATGTACAAAAAAAAAAAAAATT [XGTACX_site1338],8.46 ± 0.42
10,AATGAAATAAATAAGGGTACACATAAATATATATAT [XGTACX_site7006],9.04 ± 0.43
11,CATATACATAAACACACACACACATAAATAAATATA [CACACA_site4864],10 ± 0.13
12,ATATGTTCTACAAAAAAGATGTCGATTTATTTTCTT [CACACA_negctrl_site1179],8.56 ± 0.49
13,TATTTTTTTTTTTTTTTTTTTTTTATATATACATAT [CACACA_negctrl_site23],8.61 ± 0.52
14,TACATACACAGACACACACACATATATATATATATA [CACACA_site3557],10.1 ± 0.19
15,TATTAATACAGACACACACACACACTAATTAAAATA [CACACA_site7967],9.96 ± 0.2
16,TTTTTTTTAGTATGAACACACATATAGATTATAAAA [CACACA_site7391],8.35 ± 0.41
17,AAAACAAACAGACACACACACATATATATATATATA [CACACA_site3655],10.4 ± 0.24
18,TGAAGCAAAAACAAAACACACATATAAATAAATAAA [CACACA_site3925],9.15 ± 0.52
19,AAAAAAAAAAAAAAAACACACACATATATATAATAT [CACACA_site9038],9.3 ± 0.41
20,TACAAACAGACATATACACACAAAAAAAAAATAAAA [CACACA_site2562],9.16 ± 0.43
21,AATATGAATATCTATACACACACATATATATACACA [CACACA_site8459],9.45 ± 0.26
22,GTACATATATACATTACACACGGTTTGATTTAAAAA [CACACA_site3379],8.98 ± 0.41
23,TATAATGATGATGATAGTACGTATGAGTAAGAAAAA [XGTACX_site31],8.99 ± 0.54

row,Sequence,gcPBM binding intensity (ln)
1,CAGACGCACGTATTTGCACACATTGCCACGTAATTA [CACACA_site3349],9.28 ± 0.37
2,CACTAAAATGGACACACACACACACCGATATATATA [CACACA_site6139],10.1 ± 0.23
3,GTAAGAAACAGACACACACACATATAAATATAAATA [CACACA_site6515],9.86 ± 0.49
4,ATTTGGCATAGACACACACACACACGCACGCACATA [CACACA_site6424],10.3 ± 0.28
5,AAATAGGGAATTTATGCACACAGTTAAGGGGGAAAA [CACACA_site2071],9.28 ± 0.26
6,ATATTAGTCGAATGATGTACACACATACAAAACATT [XGTACX_site8613],9.28 ± 0.45
7,AAAAAAAAAAAACACACACACACATTCAATATAAAA [CACACA_site40],9.76 ± 0.28
8,TATATATATATATGTACACACACACCGATAAATAAA [CACACA_site8041],9.69 ± 0.15
9,ATTTTTTTTTTTTTTTTTCATTTTTTTTTTTTTTTT [CACACA_negctrl_site1204],8.62 ± 0.54
10,TACCAAAAGAAACACACACACAAAATATATAAATAT [CACACA_site1869],9.88 ± 0.28
11,ACACGCACATATATATAAATATATATATATATAAAT [CACACA_negctrl_site1781],9.6 ± 0.28
12,CATTATAAGAAACACACACACATATATATATATATA [CACACA_site1051],10.2 ± 0.25
13,CATACACCCATACATACACACATACAGATATATATA [CACACA_site5123],9.29 ± 0.33
14,AGAATAAAAAGGAACACACACACACGCATATAAATA [CACACA_site7659],10.1 ± 0.39
15,ATCAAGCACCAACACACACACACACCCCCACCCACA [CACACA_site370],10.6 ± 0.11
16,TGATAATAAGCATACACACACACACCCAAAAAAAAA [CACACA_site721],10.2 ± 0.25
17,TGTTATTCTGCATATACACACAAATAACAATTTAAA [CACACA_site6943],8.67 ± 0.38
18,TTAATATTTTGATGTGTACACATTAAAATAGTTTTA [CACACA_site5712],8.46 ± 0.48
19,TATTGCCCTTGACACACACACATATAAATAAATATA [CACACA_site7220],9.34 ± 0.44
20,TACGTAAAAATAGGACGTACTTATTTAGAAACCATA [XGTACX_site2498],8.72 ± 0.49
21,CACCCACCCACATACACACACATACACATATATATA [CACACA_site1722],10 ± 0.22
22,AAACTTGTAAGAAACACACACACACCCATATATATA [CACACA_site797],9.96 ± 0.15
23,ATATATATACCAAGTAGTACATTCTACAACTAATGT [XGTACX_site8653],8.79 ± 0.4

row,Sequence,gcPBM binding intensity (ln)
1,ATATATAATATATATGCATGTGACATTAATAATATA [TGCATGCA_site880],8.81 ± 0.4
2,AAAAAAGTAAAAAGTGCATGTAAAATATAAGTATCT [TGCATGCA_site55],9.18 ± 0.61
3,CCCACAGACGGACACACACACACACCGACACATATA [CACACA_site4356],10 ± 0.26
4,ACATCAAGCAGACACACACACACACGCACACGCACA [CACACA_site6309],10.4 ± 0.17
5,AATTTATAAATAATTAATTTGATAAATTATAAAGGG [GTGCAC_negctrl_site544],8.45 ± 0.45
6,ATAGTTACACGCCAAAAAAAAAAAAAAAAAAAAAAA [CACACA_negctrl_site1133],8.21 ± 0.42
7,TTACACAAGGATAAAAACATATGTATGATTATATAT [CACACA_negctrl_site654],8.89 ± 0.47
8,ATATACAATACAAAAACACACACAAAAAAAGAAAAG [CACACA_site8668],9.59 ± 0.4
9,AACTGCAAAAAAAGACGTACAAATTATTAATTGCAA [XGTACX_site8929],8.88 ± 0.54
10,TTCCCCCCCAGACACACACACACATACATACCACAT [CACACA_site2305],11.1 ± 0.77
11,AAAAAAAACGAACACACACACAAATATGTAAAAATA [CACACA_site6673],9.87 ± 0.28
12,AGTATACACAGACACACACACACATATATATATATA [CACACA_site8510],10.3 ± 0.42
13,ATAAAACAAAAACACACACACATACACAAAAAAAAA [CACACA_site3848],10.1 ± 0.3
14,AAAGAAAGAAAGAATACACACACACCGATATATATA [CACACA_site9246],9.77 ± 0.31
15,CAAATACACGGACACACACACACAAAAAAAAAAAAA [CACACA_site6385],10 ± 0.71
16,TTAACTATAATAAAATGTACATATGTAACATATATA [XGTACX_site7790],8.66 ± 0.4
17,TTTAATTTGTTATACACACACAAAAAAAATTATAAA [CACACA_site3937],8.93 ± 0.46
18,CTTACATATTACATATGTACATATACACCTTATGTC [XGTACX_site4679],9.19 ± 0.41
19,CGCATACACGGACACACACACACATATATATATATA [CACACA_site4520],10.23 ± 0.071
20,TTTAATCATATGTTATATAATAAGCCCCCCCCCCAA [CACACA_negctrl_site486],10.2 ± 0.17
21,AAAAAAAAAAAACATACACACAAATAAATACATACA [CACACA_site6073],9.23 ± 0.36
22,TAGAAACCATAAAAATGTACTTAAAAATAGACAATT [XGTACX_site5007],8.78 ± 0.5
